Inconclusive results are not listed. Where a call stands in place of a potency, no number is given. The source made the active and inactive calls. The call rests on the fitted dose curve; in most records, active means well fitted curve in the direction sought with a large enough effect; inconclusive means small, poorly fitted or top-dose-only effect, or another doubt; inactive means no such curve, though single readings can be large; an effect the other way counts as inactive or inconclusive.
Tests used:
[1] = qHTS of pediatric cancer cell lines to identify multiple opportunities for drug repurposing: Confirmatory screen for control Hh wild type fibroblast cells (AID 1347121); details: viability qHTS; series mostly up to 45.9 µM; further: nearly all actives have a fitted effect of over 70% in size
How it was run: (§1)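 Cells (500-1,000/well) in growth media were settled 5 h at 37 degrees C, then given compounds for 48 h. Viability was read as CellTiter-Glo luminescence. Primary runs used MIPE at 11 points (0.78 nM-46 µM) and NPC at 8 points (0.59 nM-46 µM); follow-ups used 11 points.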

[2] = qHTS of pediatric cancer cell lines to identify multiple opportunities for drug repurposing: Confirmatory screen for Rh41 cells (AID 1347123); details: Rh41 rhabdomyosarcoma cells, viability/cytotoxicity qHTS; series mostly up to 45.9 µM;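 further: 48 h compound exposure; nearly all actives have a fitted effect of over 60% in size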
How it was run: as §1

[3] = qHTS of pediatric cancer cell lines to identify multiple opportunities for drug repurposing: Confirmatory screen for SK-N-SH cells (AID 1347129); details: SK-N-SH neuroblastoma cell viability; series mostly up to 46.1 µM;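 further: cells exposed to compound for 48 h before viability read; nearly all actives have a fitted effect of over 60% in size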
How it was run: as §1

[4] = qHTS of pediatric cancer cell lines to identify multiple opportunities for drug repurposing: Confirmatory screen for U-2 OS cells (AID 1347122); details: U-2 OS osteosarcoma cell viability; series mostly up to 45.9 µM; further: nearly all actives have a fitted effect of over 65% in size
How it was run: as §1

[5] = qHTS of pediatric cancer cell lines to identify multiple opportunities for drug repurposing: Confirmatory screen for RD cells (AID 1347124); details: RD rhabdomyosarcoma cell viability; series mostly up to 45.9 µM;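 further: cells exposed to compound for 48 h before viability readout; nearly all actives have a fitted effect of over 65% in size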
How it was run: as §1

[6] = qHTS of pediatric cancer cell lines to identify multiple opportunities for drug repurposing: Confirmatory screen for Rh18 cells (AID 1347125); details: Rh18 rhabdomyosarcoma cells, viability; series mostly up to 45.9 µM; further: nearly all actives have a fitted effect of over 55% in size
How it was run: as §1

[7] = qHTS of pediatric cancer cell lines to identify multiple opportunities for drug repurposing: Confirmatory screen for OHS-50 cells (AID 1347128); details: OHS-50 osteosarcoma cells viability; series mostly up to 45.9 µM;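 further: compound exposure lasted 48 h at 37 degrees C; nearly all actives have a fitted effect of over 55% in size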
How it was run: as §1

[8] = tested on: Zika virus NS2B-NS3 protease (unlinked); experiment: Optimization of GU AMC qHTS for Zika virus inhibitors: Unlinked NS2B-NS3 protease assay (AID 1347151); details: recombinant ZIKV NS2B-NS3 protease, fluorogenic AMC substrate; series mostly up to 52.5 µM; further: nearly all actives have a fitted effect of over 80% in size
How it was run: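 Fluorescence read-out (340 nm ex / 450 nm em) of AMC peptide cleavage, taken immediately and after 15 min at room temperature (~20% conversion). Enzyme was the unlinked NS2B–NS3 complex at 25 nM in Tris pH 8.0 buffer.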
Potency means the concentration at half of the fitted maximal effect.

Compound	Potency [1]	Potency [2]	Potency [3]	Potency [4]	Potency [5]	Potency [6]	Potency [7]	Potency [8]
O=c1[nH]sc2cc(Cl)ccc12	inactive	1.85 µM (active)	inactive					
N=C(N)c1ccc(OCCCOc2ccc(C(=N)N)cc2)cc1	inactive	inactive	inactive	0.465 µM (active)	inactive	inactive	inactive	
CCC1=C[C@@H]2CN(C1)Cc1c([nH]c3ccccc13)[C@@](C(=O)OC)(c1cc3c(cc1OC)N(C)[C@H]1[C@@](O)(C(=O)OC)[C@H](OC(C)=O)[C@]4(CC)C=CCN5CC[C@]31[C@@H]54)C2	inactive			0.185 µM (active)	0.0293 µM (active)	inactive		
COc1c(C)c2c(c(O)c1C/C=C(\C)CCC(=O)OCCN1CCOCC1)C(=O)OC2	inactive	2.33 µM (active)		0.185 µM (active)				21.5 µM (active)
CCC(=O)O[C@]1(C(=O)COC)[C@@H](C)C[C@H]2[C@@H]3CCC4=CC(=O)C=C[C@]4(C)C3(F)[C@@H](O)C[C@@]21C (some centres undefined)	inactive	16.5 µM (active)	inactive	inactive	inactive	inactive	inactive	
CC(=O)OCC(=O)[C@@]1(O)[C@H](OC(C)=O)C[C@H]2[C@@H]3CCC4=CC(=O)C=C[C@]4(C)[C@@]3(F)[C@@H](O)C[C@@]21C	inactive	inactive	inactive	inactive	inactive	inactive	inactive	
CCCC(=O)O[C@]1(C(=O)COC(=O)CC)CC[C@H]2[C@@H]3CCC4=CC(=O)CC[C@]4(C)[C@H]3[C@@H](O)C[C@@]21C	inactive		inactive			inactive	inactive	
Cc1cc(OCCOCC[N+](C)(C)Cc2ccccc2)ccc1C(C)(C)CC(C)(C)C	20.8 µM (active)	7.37 µM (active)	20.9 µM (active)	23.3 µM (active)	10.4 µM (active)	18.5 µM (active)	14.7 µM (active)	
Cc1ccc(C(=O)Oc2ccc(C(O)CNC(C)(C)C)cc2OC(=O)c2ccc(C)cc2)cc1 (centres undefined)	inactive				inactive	inactive		
CN(C)CCN(Cc1ccsc1)c1ccccn1	inactive	inactive	inactive		inactive	inactive		
CCOC(=O)O[C@]1(C(=O)OCCl)CC[C@H]2[C@@H]3CCC4=CC(=O)C=C[C@]4(C)[C@H]3[C@@H](O)C[C@@]21C	inactive	inactive	inactive	inactive	inactive	inactive	inactive	
CC(C)=CCC/C(C)=C/CC/C(C)=C/C(=O)OCC(=O)[C@@]1(O)CC[C@H]2[C@@H]3CCC4=CC(=O)C=C[C@]4(C)[C@H]3[C@@H](O)C[C@@]21C		16.5 µM (active)	inactive	20.8 µM (active)		inactive		
C[C@H]1C[C@@H]2[C@H]([C@@H](O)C[C@@]3(C)[C@H]2CC[C@]3(O)C(=O)CO)[C@@]2(C)C=CC(=O)C=C12	inactive	inactive	inactive	inactive		inactive	inactive	
CCc1cc2cc(OC)c(OC)cc2c(Cc2ccccc2)n1	inactive	18.5 µM (active)	inactive	inactive	inactive	inactive		
CO[C@@H]1[C@@H](OC)[C@H](C)[C@@](O)(CC(=O)O)O[C@H]1[C@H](C)[C@H]1O[C@@]2(CC[C@@](C)([C@H]3CC[C@@](C)([C@@H]4O[C@@H]([C@H]5O[C@](C)(O)[C@H](C)C[C@@H]5C)C[C@@H]4OC4C[C@H](OC)[C@@H](OC)[C@H](C)O4)O3)O2)C[C@H](O)[C@H]1C (some centres undefined)	8.27 µM (active)	0.465 µM (active)	1.48 µM (active)	0.329 µM (active)		6.57 µM (active)	0.657 µM (active)	
COc1cc(/C=C/C(N)=O)cc(OC)c1OC	inactive	inactive	inactive	inactive		inactive	inactive	
CC(=O)OCC(=O)[C@@]1(O)CCC2C3CCC4=CC(=O)CC[C@]4(C)C3[C@@H](O)C[C@@]21C (some centres undefined)	inactive	11.7 µM (active)	inactive			inactive	inactive	
CCCCC(CC)CNC(=O)CC(C)OC(=O)CCC(=O)O (centres undefined)	inactive	inactive	inactive	inactive	inactive	inactive	inactive	
Cc1nc(N)nc(N)c1-c1ccc(Cl)c(Cl)c1	inactive	inactive	inactive		2.61 µM (active)	inactive	1.31 µM (active)	
